The campaign covered roughly 53,000 sequences. About 3,700 (7%) were called active.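 Rule for the calls: active = gene knockdowns whose robust z-score for IL-1 alpha signal is at least 2 or at most -2, so actives lie on both sides; inactive = the rest.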 This excerpt belongs to a sample that is enriched for actives.

This test can be described thus: Components of the Cytosolic LPS Sensing Pathway: Gene Identification via Genome-wide siRNA Screen.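 Note: robust z of the log signal after scaling to non-targeting control siRNA wells of the plate.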 As to conditions: RAW264.7 macrophages, IL-1a HTRF, actives lie on both sides, screened at 100 nM (by protocol), cells primed 5 h with Pam3CSK4 first. In short, it runs like this:
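RAW264.7; siRNA 100 nM final, RNAiMAX, 48h 37 degrees C; Pam3CSK4 5 h; LipidA + TransIT-TKO 24 h; IL-1a HTRF; CellTiter-Glo viability; robust z vs negative-control median.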
Consider GGAAGCAUUCCAAUGGUAGTT against Cyp2c39, for which the z-score is -0.532 (inactive). Consider GGUCUACUGGCGUAAUUACTT against Vsig4, for which the z-score is -0.365 (inactive). On to GCGUGUUGAAUUGAGGAAGTT against Galnt11, for which the z-score was 4.15 (active). In the case of CCACAAGAUUGUUUCAGAATT against Lingo4, the z-score is 0.216 (inactive). For GCUUCACAUGAAGCAACCUTT against Fam149b, the z-score was -0.102 (inactive). Consider CCACUUCCGAUGAGCCAGATT against Mrps10, for which the z-score is -3.31 (active). As for GCAGCAGACACUCUGUACATT against Pcbp4, the z-score was -0.0747 (inactive). For the sequence GGAUCUAUUCUCUCUGAUGTT against Prune2, the z-score was 1.03 (inactive). GCUGGUGCAUUACUGAGGUTT against Olfr69: the z-score is 0.434 (inactive). As for GGCGCAAGUUUGAUUUUGATT against Gigyf1, the z-score is 1.23 (inactive).

As for GCAUGGACAAAUGUCCCUGTT against Lce1f, the z-score is -0.24 (inactive).

Take GGAGACCUGAAUUUUUCAGTT against Tab2: the z-score is 0.469 (inactive). Regarding GGCUUUGCUACUUGGGAUATT against Wdr86, the z-score is 3.16 (active). Regarding CCUCCAGGAUUAUCGUGAUTT against Dnajc6, the z-score was -1.22 (inactive). Turning to GCAUCCUUAGUGAUUUCUATT against Slc48a1, the z-score was 0.601 (inactive). Consider GGAGAAAAAGAUCUCAGCUTT against D830039M14Rik, for which the z-score was -0.021 (inactive). Take CCGGAGCACCAUUAAGGUUTT against Nudt11: the z-score was 4.75 (active). On to CGUGGAUAAAGAUAACCCGTT against Znrd2, for which the z-score is -0.117 (inactive).

For the sequence GGUCACGAUGUAGCACGCUTT against Mtg1, the z-score was 0.996 (inactive). With GGUGCGCUUCUAUGUUCCUTT against Ssrp1 the figure was 2.38 (active).

Turning to GGUGAAGCUCACCAACAAUTT against Tbx20, the z-score is 0.301 (inactive). With AGAAUCUUUAAAGGAAGUCTT against Olfr325 the figure was 0.229 (inactive); with GGAUGUCAUCAAUGCUAUGTT against Olfr1022, -0.643 (inactive); with GGAGGCUGAGUAUUGGCUUTT against Pi4k2b, -1.06 (inactive). Take GCCUGCUUAAGCUACUUAUTT against Fam210b: the z-score was -1.04 (inactive). On to GGCUCCAAGCACUAAAUAATT against B130024G19Rik, for which the z-score is 0.168 (inactive). GGAAUGGGAUAGAUUUGUUTT against Ung: the z-score is 2.51 (active). As to GGAUCUCUGGGUCUGAAAATT against Ccz1, the z-score is 0.606 (inactive). As to GGAAGUGAUUCUGCUAUGUTT against Cenpn, the z-score is -1.69 (inactive).

On to CGCGUACGACUUCUACAAATT against Hmgcs2, for which the z-score is 0.775 (inactive). In the case of GGUUCCCUUUUUCAUCUAATT against 4632433K11Rik, the z-score is 3.08 (active). For CCAGAUGACAAUGAGUCAGTT against Ss18, the z-score is -0.197 (inactive). As to GUCCUCGUAGGAACAGCAUTT against Olfr1265, the z-score is -1.52 (inactive). For CCUGGAGGAGUAUUUACACTT against H2-Ob, the z-score is -1.17 (inactive). For GGGUAGUUUUGACUUUGUUTT against Schip1, the z-score was 0.472 (inactive).

In the case of GGUCAUGAAAAAUGACAGCTT against Klra2, the z-score was 0.126 (inactive). GGAUUUAGCCAUGGAUUUCTT against Zfp473: the z-score is -1.17 (inactive). Regarding GGCUGACUUCGUUUUCAUGTT against Derl3, the z-score was -2.01 (active).

With CCCAGUUAUCCUGAAAAGUTT against Ears2, the z-score is 0.526 (inactive). As for GGUCAAACAAGAAACAGUUTT against Prdm1, the z-score is 0.417 (inactive). Next, CAAUAACACUGGUGCCGACTT against Adam34l: 1.73 (inactive); GGAAAUGAUACCUUACCACTT against Zfp715: 0.162 (inactive); CCCAGAGCAUUCCUAUUACTT against Klrg2: -2.84 (active). For GGUACCUCUGUAUUCAGCCTT against Olfr121, the z-score is 0.78 (inactive).

With GGAUACCUGAAAAUUGAUATT against Npr1, the z-score was -0.667 (inactive). Take GUGCUAUUCAUGCACAGCATT against Psca: the z-score is 0.0658 (inactive). As for GGACCUACAUAACAAGCUUTT against Thnsl2, the z-score is 1.83 (inactive).

As to GGCACCAUCUACGACUAUGTT against Gpx5, the z-score is -0.649 (inactive). For the sequence CCACGCUACAUGCAAUGGCTT against Itpka, the z-score was 0.0149 (inactive). In the case of GGCCAUUGGACACAGAAUCTT against Rpl35a, the z-score is 2.28 (active). Regarding “CGAAACACCAGAUGUAUUCTT against Gck”, the z-score is -0.551 (inactive). With CGCCCAAAUUGACUAUUUGTT against Fam214b the figure was 0.351 (inactive); with AUUGGACUUCUACAUGGCUTT against Olfr207, 1.43 (inactive). Next, GGUUGAUCCAAAAGAUUACTT against Rp2: 0.557 (inactive). As for GGAGUGGCCAUUAAAUUUATT against Slc17a8, the z-score is 2.75 (active). Next, GGCAGAAACUAAGAAUGAATT against Mx1: -0.292 (inactive); GGAACCAACAGAGAAAACUTT against Hr: 0.317 (inactive). Take CCAAUUGCUAAUCCUUUGUTT against Pin1: the z-score was 1.52 (inactive). With GGAUGACAUUUCAGUGUGGTT against Matn4 the figure was 0.561 (inactive); with GGAAGAUGGGCAAGAUGAUTT against Sash3, -0.183 (inactive). With GGAUCAGGAAGUAAACUUCTT against S100a6, the z-score is 2.57 (active). Take CCUGGUACAUCUCUGUUACTT against Olfr449: the z-score is 1.53 (inactive). For GGAUAAGGACCUCUUCUCUTT against Ubl7, the z-score is -1.41 (inactive). For the sequence GGUGCUGGACAAAUUGAGATT against Cgas, the z-score is -0.189 (inactive). For GGAAGUUCAUCAUGAUAUCTT against Cxadr, the z-score was -0.108 (inactive).

Turning to GCAAGACCGAAGUCACGGATT against Krt19, the z-score is 2.87 (active). Regarding GGGUUUCUUCGUGUCUAUUTT against Pth2r, the z-score was 1.56 (inactive).

Consider GGGACGUAAAUCAAAUGAATT against P2ry12, for which the z-score is 0.096 (inactive). Regarding GGGACAAAAUUAUUCCUCCTT against Med14, the z-score is -0.977 (inactive).

For the sequence GGAAUUGAAGGGUACUUAATT against Fam111a, the z-score is -1.97 (inactive). With GGAAGUUCGAUGUUCCUAGTT against Cep85 the figure was 0.779 (inactive); with UCCAUACUACUCAUCAAAUTT against Olfr68, 3.78 (active); with CGGUUCCACUUCAAAUGACTT against Hsd17b2, 0.72 (inactive). Take CCUCAUUUAGAUGUCUUGATT against Ran: the z-score is -0.0987 (inactive). Turning to UGAGGAGAGUUUCCGAGUGTT against H2-Q6, the z-score was -0.0985 (inactive).

For the sequence GGUUCAUCCAACUUUCAAGTT against Stac3, the z-score was 0.587 (inactive). Regarding GGUGAAAAGGUUGAUGUCATT against Spertl, the z-score is -0.368 (inactive).

Regarding GGAAUUCGAUGCAUUUGUATT against Il18rap, the z-score was -0.34 (inactive). Next, CGUGCUAGUGACCAUUUACTT against Limch1: 0.625 (inactive). With GUUUCUCGAAGAGCAUCCUTT against Cyb5a the figure was 0.732 (inactive); with GGUAAACGAUGUACAGUUGTT against Notch2, 2.6 (active). As to CCUGUCCAGGGUUUGACCATT against Man2c1, the z-score was -1.12 (inactive). Turning to GGUAUCUACCAGUACGAGATT against Izumo4, the z-score is -1.59 (inactive).

In the case of GCAAACUGUCCUAUCUUGGTT against Cacna1d, the z-score is 0.84 (inactive). Take GGUUCGUGUGGUUUAACAUTT against Afg3l1: the z-score was 1.55 (inactive). GCAAGAUACUGACCACUAGTT against Krt25: the z-score is 0.14 (inactive). Turning to GGAACAAUGCUCAAUUUUUTT against Rfc1, the z-score was 1.63 (inactive). Regarding GACUACAAAGGAGAGCAAATT against Igfbp6, the z-score was 2.07 (active). With GGAGUCCUGAAGAAUAAAGTT against Tff3 the figure was -0.0657 (inactive); with GGAAAAAAAUGCUGUAUACTT against Insm1, -0.599 (inactive). Next, GGGAGAGAUCCUCAACAGGTT against Cdk5rap1: -0.581 (inactive); GGUUAUGGAGACAAAGGAUTT against Sik1: -1.33 (inactive); GGUUCCUUCGUGAAUGUCATT against Glp1r: 0.0826 (inactive). With GGAAGAUGUGAAAUUGCUUTT against Dars2 the figure was 2.23 (active). Turning to “UUUACUAGACCUGAUGGCUTT against Olfr815”, the z-score is 0.732 (inactive). Next, GGAGCUUUCAGCUAAGACATT against Rassf4: 0.671 (inactive); GGCAGACUCUGCCUACUUATT against Utf1: 1.01 (inactive). Consider GCCCAUAGUAUAAAAUACCTT against Dzip1, for which the z-score was 1.06 (inactive).

As to CCUAAUUUGAUCCUUCGAATT against Zfp672, the z-score was -0.947 (inactive). Next, GGAUGGCAUGUCCUUCCAATT against Elf3: 2.85 (active); GGUAGCUGUGAUAAAGCAUTT against Pcbd1: -1.81 (inactive). For CGUCUCCAUAGAUCUAGAUTT against Creb3, the z-score was -0.748 (inactive). For GGGAAACAAAUUGUUUGCATT against Dnaaf4, the z-score is -0.461 (inactive).

Consider CCCGGAAACAACACAUUGCTT against Tyrobp, for which the z-score was 2.88 (active).

In the case of GGCCAUAAACAACCAUUUATT against Ppp1r1b, the z-score is 0.747 (inactive). For the sequence GGGCUUCAUCAACUAUCUUTT against Spint1, the z-score is 1.03 (inactive). GGGAAGCAAUAAGUCGCCUTT against Shc4: the z-score was 0.394 (inactive). Consider GGAGAUGAACAAGGACCUATT against Apoa1, for which the z-score was 0.717 (inactive).

The values above are taken from PubChem BioAssay AID1508600 (Functional Genomics Laboratory (NCATS/FGL), 2020).
